# Assay results as given in PubChem BioAssay (NCI).
# “And” between values parts separate entries of the source, which are not always exact repeats. Equal values may be shown once. This is part of a sample that, as a whole, favours compounds with a hit. Of some 83,000 tested, about 20% had one in any assay.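 Activity criterion: percent growth below 10, measured after cells in 96-well plates were exposed to a single compound concentration for 48 hours.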 Values without a mark were called inactive. The source made the active and inactive calls. Starred links: 1 amine or outer side, 2 acyl side, 3 side chain; linkers in the order of their positions; H or OH if unused. Positions of bridges follow the written chain, without caps; N, C: chain ends. Non-standard residues stand in square brackets, D forms with d. Residues, ends and D or L forms follow the SMILES beside them. Chains are numbered I, II in the order given. Actinocin(9to1) = Cc1c2oc3c(C)ccc(C(=O)[*:1])c3nc-2c(C(=O)[*:2])c(N)c1=O; aThr = C[C@H](O)[C@H](N)C(=O)O; NMeV = CN[C@H](C(=O)O)C(C)C; Sar = CNCC(=O)O
# How the values were obtained:
# Test in all cases: NCI-60 one-dose screen, 48 h (100 = growth as untreated, 0 = no growth, -100 = all killed)
# SR leukemia = test system: SR leukemia
# RPMI-8226 leukemia = test system: RPMI-8226 leukemia
# OVCAR-8 ovarian = test system: OVCAR-8 ovarian
# OVCAR-5 ovarian = test system: OVCAR-5 ovarian
# OVCAR-4 ovarian = test system: OVCAR-4 ovarian
# SK-OV-3 ovarian = test system: SK-OV-3 ovarian
# OVCAR-3 ovarian = test system: OVCAR-3 ovarian
# HS 578T breast = test system: HS 578T breast
# NCI/ADR-RES ovarian = test system: NCI/ADR-RES ovarian
# IGROV1 ovarian = test system: IGROV1 ovarian
smiles,measurement,setting,value
Cc1cnc(/C=N\NC(N)=S)c2cccc(N)c12,growth,SR leukemia; 10 µM,-16.3% (active)
same,growth,RPMI-8226 leukemia; 10 µM,-9.76% (active)
same,growth,OVCAR-8 ovarian; 10 µM,17.7%
same,growth,OVCAR-5 ovarian; 10 µM,34.9%
same,growth,OVCAR-4 ovarian; 10 µM,31.9%
same,growth,SK-OV-3 ovarian; 10 µM,22.9%
same,growth,OVCAR-3 ovarian; 10 µM,0.342% (active)
same,growth,HS 578T breast; 10 µM,69.1%
same,growth,NCI/ADR-RES ovarian; 10 µM,10.9%
O=c1[nH]cc(F)c(=O)[nH]1,growth,SR leukemia; 10 µM,27.6% and 37.4%
same,growth,SR leukemia; 25 µM,24.8%
same,growth,SR leukemia; 50 µM,31.6%
same,growth,RPMI-8226 leukemia; 10 µM,39.4% and 59.5%
same,growth,RPMI-8226 leukemia; 25 µM,41.4%
same,growth,OVCAR-8 ovarian; 10 µM,53.1%
same,growth,OVCAR-8 ovarian; 50 µM,46.7%
same,growth,OVCAR-5 ovarian; 10 µM,82.1% and 70.7%
same,growth,OVCAR-5 ovarian; 25 µM,44.3%
same,growth,OVCAR-5 ovarian; 50 µM,73%
same,growth,OVCAR-4 ovarian; 10 µM,72.6% and 107%
same,growth,OVCAR-4 ovarian; 25 µM,59.4%
same,growth,OVCAR-4 ovarian; 50 µM,68.5%
same,growth,SK-OV-3 ovarian; 10 µM,70% and 74.7%
same,growth,SK-OV-3 ovarian; 25 µM,77.5%
same,growth,IGROV1 ovarian; 10 µM,54.3% and 44.1%
same,growth,IGROV1 ovarian; 25 µM,51.2%
same,growth,IGROV1 ovarian; 50 µM,46.2%
same,growth,OVCAR-3 ovarian; 10 µM,52.5% and 72.2%
same,growth,OVCAR-3 ovarian; 25 µM,47.4%
same,growth,OVCAR-3 ovarian; 50 µM,31%
same,growth,HS 578T breast; 10 µM,99%
same,growth,HS 578T breast; 25 µM,-10.8% (active)
same,growth,HS 578T breast; 50 µM,58.8%
same,growth,NCI/ADR-RES ovarian; 10 µM,67.2% and 63.5%
same,growth,NCI/ADR-RES ovarian; 25 µM,47.6%
same,growth,NCI/ADR-RES ovarian; 50 µM,56.5%
BrC/C=C/C[P+](c1ccccc1)(c1ccccc1)c1ccccc1,growth,RPMI-8226 leukemia; 10 µM,4.56% (active)
same,growth,OVCAR-8 ovarian; 10 µM,28.3%
same,growth,OVCAR-5 ovarian; 10 µM,85.2%
same,growth,OVCAR-4 ovarian; 10 µM,98.8%
same,growth,SK-OV-3 ovarian; 10 µM,95.5%
same,growth,IGROV1 ovarian; 10 µM,83.8%
same,growth,OVCAR-3 ovarian; 10 µM,32.4%
same,growth,HS 578T breast; 10 µM,92.4%
same,growth,NCI/ADR-RES ovarian; 10 µM,96.7%
Cc1cc(NCCCN(C)C)c2ccc3c(ccc4c(NCCCN(C)C)cc(C)nc43)c2n1,growth,RPMI-8226 leukemia; 10 µM,-11.3% (active)
same,growth,OVCAR-8 ovarian; 10 µM,-24.6% (active)
same,growth,OVCAR-5 ovarian; 10 µM,-15.4% (active)
same,growth,OVCAR-4 ovarian; 10 µM,-33.7% (active)
same,growth,SK-OV-3 ovarian; 10 µM,-39.4% (active)
same,growth,IGROV1 ovarian; 10 µM,-73.4% (active)
same,growth,OVCAR-3 ovarian; 10 µM,-58.3% (active)
same,growth,HS 578T breast; 10 µM,-42.7% (active)
same,growth,NCI/ADR-RES ovarian; 10 µM,-10.4% (active)
S=c1[nH]nc(Cc2ccccc2)c(=S)[nH]1,growth,SR leukemia; 10 µM,94.7%
same,growth,RPMI-8226 leukemia; 10 µM,97.2%
same,growth,OVCAR-8 ovarian; 10 µM,104%
same,growth,OVCAR-5 ovarian; 10 µM,107%
same,growth,OVCAR-4 ovarian; 10 µM,98%
same,growth,SK-OV-3 ovarian; 10 µM,99.6%
same,growth,IGROV1 ovarian; 10 µM,102%
same,growth,OVCAR-3 ovarian; 10 µM,95.4%
same,growth,HS 578T breast; 10 µM,101%
same,growth,NCI/ADR-RES ovarian; 10 µM,100%
N#C/C(=C1C=C/C(=N\O)C(Cl)=C\1)c1ccccc1,growth,RPMI-8226 leukemia; 10 µM,27.3%
same,growth,OVCAR-8 ovarian; 10 µM,43.2%
same,growth,OVCAR-5 ovarian; 10 µM,64%
same,growth,OVCAR-4 ovarian; 10 µM,57%
same,growth,SK-OV-3 ovarian; 10 µM,37.5%
same,growth,IGROV1 ovarian; 10 µM,53%
same,growth,OVCAR-3 ovarian; 10 µM,39.6%
same,growth,HS 578T breast; 10 µM,56.2%
same,growth,NCI/ADR-RES ovarian; 10 µM,34%
CCCCCCCCCCCCCCCCCN,growth,SR leukemia; 10 µM,57.8%
same,growth,RPMI-8226 leukemia; 10 µM,107%
same,growth,OVCAR-8 ovarian; 10 µM,104%
same,growth,OVCAR-5 ovarian; 10 µM,106%
same,growth,OVCAR-4 ovarian; 10 µM,102%
same,growth,SK-OV-3 ovarian; 10 µM,96.8%
same,growth,IGROV1 ovarian; 10 µM,107%
same,growth,OVCAR-3 ovarian; 10 µM,108%
same,growth,HS 578T breast; 10 µM,103%
same,growth,NCI/ADR-RES ovarian; 10 µM,115%
Nc1ccc2cc(Br)c3ccccc3c2c1,growth,SR leukemia; 10 µM,57.5%
same,growth,RPMI-8226 leukemia; 10 µM,40%
same,growth,OVCAR-8 ovarian; 10 µM,84.8%
same,growth,OVCAR-5 ovarian; 10 µM,79.9%
same,growth,OVCAR-4 ovarian; 10 µM,56.7%
same,growth,SK-OV-3 ovarian; 10 µM,81.1%
same,growth,IGROV1 ovarian; 10 µM,82.2%
same,growth,OVCAR-3 ovarian; 10 µM,74.6%
same,growth,NCI/ADR-RES ovarian; 10 µM,67.2%
CN(C)CCC(=O)c1c[nH]c2ccccc12,growth,SR leukemia; 10 µM,91.5%
same,growth,RPMI-8226 leukemia; 10 µM,98.1%
same,growth,OVCAR-8 ovarian; 10 µM,112%
same,growth,OVCAR-5 ovarian; 10 µM,109%
same,growth,OVCAR-4 ovarian; 10 µM,111%
same,growth,SK-OV-3 ovarian; 10 µM,96.6%
same,growth,IGROV1 ovarian; 10 µM,106%
same,growth,OVCAR-3 ovarian; 10 µM,110%
same,growth,HS 578T breast; 10 µM,106%
same,growth,NCI/ADR-RES ovarian; 10 µM,110%
CN1CCN(c2ccc3nc(-c4ccc5nc(-c6ccc(O)cc6)[nH]c5c4)[nH]c3c2)CC1,growth,SR leukemia; 10 µM,67%
same,growth,RPMI-8226 leukemia; 10 µM,107%
same,growth,OVCAR-5 ovarian; 10 µM,61.9%
same,growth,OVCAR-4 ovarian; 10 µM,89.8%
same,growth,SK-OV-3 ovarian; 10 µM,84.4%
same,growth,IGROV1 ovarian; 10 µM,112%
same,growth,OVCAR-3 ovarian; 10 µM,66.4%
same,growth,NCI/ADR-RES ovarian; 10 µM,130%
CSc1ccc2c(c1)C(N1CCN(C)CC1)Cc1ccccc1S2 (configuration not stated),growth,SR leukemia; 10 µM,-32.8% (active)
same,growth,RPMI-8226 leukemia; 10 µM,24.3%
same,growth,OVCAR-8 ovarian; 10 µM,67.9%
same,growth,OVCAR-5 ovarian; 10 µM,41.7%
same,growth,OVCAR-4 ovarian; 10 µM,36.1%
same,growth,SK-OV-3 ovarian; 10 µM,86.2%
same,growth,IGROV1 ovarian; 10 µM,20.8%
same,growth,OVCAR-3 ovarian; 10 µM,61.4%
same,growth,HS 578T breast; 10 µM,39.8%
same,growth,NCI/ADR-RES ovarian; 10 µM,49.2%
COc1cc(C(C)(C)C)cc(OC)c1C(O)(c1c(OC)cc(C(C)(C)C)cc1OC)c1c(OC)cc(C(C)(C)C)cc1OC,growth,SR leukemia; 10 µM,-77.5% (active)
same,growth,RPMI-8226 leukemia; 10 µM,-27.1% (active)
same,growth,OVCAR-8 ovarian; 10 µM,-64.3% (active)
same,growth,OVCAR-5 ovarian; 10 µM,-100% (active)
same,growth,OVCAR-4 ovarian; 10 µM,-99.6% (active)
same,growth,SK-OV-3 ovarian; 10 µM,-86.7% (active)
same,growth,IGROV1 ovarian; 10 µM,2.83% (active)
same,growth,OVCAR-3 ovarian; 10 µM,-94.1% (active)
same,growth,HS 578T breast; 10 µM,-33.3% (active)
same,growth,NCI/ADR-RES ovarian; 10 µM,-56.8% (active)
O=C(/C(=C/c1ccccc1)CBr)c1ccccc1,growth,SR leukemia; 10 µM,-0.723% (active)
same,growth,RPMI-8226 leukemia; 10 µM,16.9%
same,growth,OVCAR-8 ovarian; 10 µM,86.1%
same,growth,OVCAR-5 ovarian; 10 µM,122%
same,growth,OVCAR-4 ovarian; 10 µM,80.3%
same,growth,SK-OV-3 ovarian; 10 µM,112%
same,growth,IGROV1 ovarian; 10 µM,90.9%
same,growth,OVCAR-3 ovarian; 10 µM,66.1%
same,growth,HS 578T breast; 10 µM,82.9%
same,growth,NCI/ADR-RES ovarian; 10 µM,81.4%
"Cc1c2oc3c(C)ccc(C(=O)N[C@@H]4C(=O)N[C@H](C(C)C)C(=O)N5CCC[C@H]5C(=O)N(C)CC(=O)N(C)[C@@H](C(C)C)C(=O)O[C@H]4C)c3nc-2c(C(=O)N[C@@H]2C(=O)N[C@H](C(C)C)C(=O)N3CCC[C@H]3C(=O)N(C)CC(=O)N(C)[C@@H](C(C)C)C(=O)O[C@H]2C)c(N)c1=O (I: [aThr][dV]P[Sar][NMeV] / II: [aThr][dV]P[Sar][NMeV]; ester I:1-I:C, II:1-II:C; linker I:N-II:N via Actinocin(9to1))",growth,SR leukemia; 0.0025 µM,14.8%
same,growth,SR leukemia; 10 µM,3.04% (active)
same,growth,RPMI-8226 leukemia; 0.0025 µM,3.42% (active)
same,growth,RPMI-8226 leukemia; 10 µM,-21.3% (active)
same,growth,OVCAR-5 ovarian; 0.0025 µM,50.9%
same,growth,OVCAR-5 ovarian; 10 µM,-66.1% (active)
same,growth,OVCAR-4 ovarian; 0.0025 µM,50.3%
same,growth,OVCAR-4 ovarian; 10 µM,-8.21% (active)
same,growth,SK-OV-3 ovarian; 0.0025 µM,92.8%
same,growth,SK-OV-3 ovarian; 10 µM,14.8%
same,growth,IGROV1 ovarian; 0.0025 µM,35.5%
same,growth,IGROV1 ovarian; 10 µM,-27.7% (active)
same,growth,OVCAR-3 ovarian; 0.0025 µM,70%
same,growth,OVCAR-3 ovarian; 10 µM,5.84% (active)
same,growth,HS 578T breast; 0.0025 µM,-10.9% (active)
same,growth,NCI/ADR-RES ovarian; 0.0025 µM,96.7%
same,growth,NCI/ADR-RES ovarian; 10 µM,-39.5% (active)
